Screening data as filed in PubChem.
RAM inhibit = inhibitors of the yeast RAM network. S. cerevisiae dse1pr::URA3 reporter, 5-FOA growth OD615, 2 d; analog-sensitive cbk1-as2 kinase mutant strain. inhibition, % at 50 µM. hit rate 1.8% among 190,000;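 active = inhibition above a set limit, 3 SD over mean compound inhibition, cut at about 8.4% in these data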;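 also: 0% = DMSO-only wells with no growth and 100% = 10 µM 1-NA-PP1 full growth; inhibition rescues growth on 5-FOA so higher OD means more RAM inhibition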
EP2 antag = inhibitors of human EP2 prostaglandin E2 receptor; C6 glioma cells expressing human EP2, cAMP TR-FRET; cells stimulated with saturating PGE2; inhibition, % at 25 µM; hit rate 0.52% among 260,000; AID 1422;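 active = percent inhibition above 40 after rounding to a whole number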;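 also: rat C6 glioma host cells with rolipram phosphodiesterase inhibitor present; the protocol text gives 20 µM as final concentration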
NR1D1 modulator = modulates human Rev-erb alpha binding to DNA; hit rate 0.79% among 370,000; Rev-erbα–FITC-DNA binding, fluorescence polarization, 90 min; activity, % at 10 µM; P20393; AID 1259318;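 active = activity above about 14%, limit read from the data; passing the limit was not always enough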;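 also: 0% = DMSO wells with 35 nM protein and 100% = DMSO wells with 750 nM protein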
Target sequence (P20393 whole entry, looked up): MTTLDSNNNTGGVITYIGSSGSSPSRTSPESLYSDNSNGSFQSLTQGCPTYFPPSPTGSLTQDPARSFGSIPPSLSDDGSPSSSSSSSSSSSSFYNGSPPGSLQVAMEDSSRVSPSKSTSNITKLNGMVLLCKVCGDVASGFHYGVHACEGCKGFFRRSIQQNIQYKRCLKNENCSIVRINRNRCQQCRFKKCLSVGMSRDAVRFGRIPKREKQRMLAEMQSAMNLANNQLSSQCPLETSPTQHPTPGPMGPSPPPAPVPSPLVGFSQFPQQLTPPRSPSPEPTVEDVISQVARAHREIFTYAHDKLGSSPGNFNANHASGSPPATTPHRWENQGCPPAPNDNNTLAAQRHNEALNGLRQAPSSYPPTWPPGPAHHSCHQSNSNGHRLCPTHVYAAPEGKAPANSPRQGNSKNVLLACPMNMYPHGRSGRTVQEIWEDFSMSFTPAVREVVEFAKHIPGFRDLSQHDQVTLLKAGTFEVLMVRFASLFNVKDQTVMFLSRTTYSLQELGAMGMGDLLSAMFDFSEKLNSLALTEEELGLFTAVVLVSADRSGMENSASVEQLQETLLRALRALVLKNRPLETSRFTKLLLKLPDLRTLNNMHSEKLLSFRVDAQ
EP2 modulator = modulates human prostaglandin E2 receptor EP2 signaling | P43116 | EP2-expressing cells, cAMP HTRF FRET, PGE2 co-stimulation | induction, % at 25 µM | hit rate 0.83% among 260,000;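 active = compounds whose cAMP rise, as percent of the full-agonist control response, exceeds 60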;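 also: rat C6 glioma line stably carrying human EP2 under a CMV promoter; the protocol text gives 20 µM as final concentration; 100% = response of wells given 1 µM PGE2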
PG9 Ab binder = PG9 antibody binding by small molecule; TR-FRET gp120-PG9 antibody binding; hit rate 0.43% among 360,000; inhibition, % at 6.7 µM; in the data active = inhibition above about 8.5%
SKN-1 block = blocks SKN-1 activity in C. elegans; C. elegans VP596 Pgst-4::GFP/RFP ratio, acrylamide-induced, 24 h; inhibition, % at 21.8 µM; hit rate 0.49% among 360,000; AID 624304;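 active = interference check ratio from 0.5 to 1.5 plus GFP to RFP signal ratio inhibition reaching or exceeding a fixed threshold, cut at about 30% in these data, passing the limit was not always enough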
NR1D1 mod conf = confirmation of modulators of human Rev-erb alpha DNA binding; Rev-erb alpha FITC-DNA binding, fluorescence polarization, 90 min; shares compounds with NR1D1 modulator; activation, % at 25 µM; hit rate 61% among 3,000;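 active = activation at or above a set limit, or at least 3 SD above the negative control mean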;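 also: 0% = 35 nM protein with DMSO and 100% = 750 nM protein high control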
RORg DNA counter = RORgamma DNA-binding activity, dose-response counter-screen; hit rate 8% among 910; IC50, µM; shares compounds with NR1D1 modulator; purified RORgamma protein-FITC-DNA binding, fluorescence polarization; AID 1259320;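 active = Compounds whose fitted half-maximal concentration for disrupting protein-DNA binding is below 10 micromolar; the record names Rev-erb in its text, so the target is in doubt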
* marks the source's active call; other numbers are inactive results; . = not tested or not shown. In the library only some 2.9% were active in any assay of this set; here they are far more common.

SMILES | RAM inhibit | EP2 antag | NR1D1 modulator | EP2 modulator | PG9 Ab binder | SKN-1 block | NR1D1 mod conf | others
Cc1cc2nc(-c3cccc(Cl)c3)c(Cc3cccc(Cl)c3)n2c(C)c1Br | . | . | 4.5 | . | -1.4 | 23.3 | .
Cc1cc2nc(SCC(=O)Nc3nonc3C)c3c(c2cc1C)CCCC3 | 7.7 | 14.5 | 103.4* | 41.3 | 0.8 | 11.1 | 81.4*
OC(CN1CCC(O)(c2ccccc2F)CC1)c1ccc2c(c1)CCC2 (stereo not drawn) | . | 9.4 | . | -86.0 | . | . | .
c1ccc(-c2nnc(SCc3nnc(-c4cccs4)o3)o2)cc1 | 0.1 | -3.1 | 3.3 | -46.4 | -0.5 | -9.2 | .
Cc1ccccc1Cn1c(SCC#N)nc2c1c(=O)n(C)c(=O)n2C | . | 7.4 | . | -7.2 | . | . | .
Cc1ccc(S(=O)(=O)N2CC(O)CC2C(=O)O)cc1 (stereo not drawn) | . | 5.9 | -0.8 | -10.5 | 0.1 | -4.0 | .
Cn1c(SCC(=O)c2c[nH]c3ccccc23)nnc1-c1cccc(Cl)c1 | . | 17.7 | . | -38.9 | . | . | .
Cc1ccc(C(C)C)c(OCCCN2C(=O)NC(C)(C)C2=O)c1 | 1.0 | 1.6 | 5.0 | 18.6 | 0.5 | -33.3 | .
O=C(COc1ccc(S(=O)(=O)NC2CCCCC2)cc1Cl)NCC1CCCO1 (stereo not drawn) | -0.8 | 10.7 | -3.2 | 1.0 | 1.9 | 22.2 | .
COC(=O)c1c(-c2cccc(C)c2)csc1NC(=O)C1CCCO1 (stereo not drawn) | 5.2 | 10.8 | 24.1* | 33.0 | 0.8 | 1.4 | 27.1*
Cc1nc(NC(=O)c2ccc(-c3cc4ccccc4oc3=O)cc2)ccc1Br | -0.1 | 8.0 | 35.6* | 21.4 | 1.4 | -10.9 | -7.5
Cc1cccc2cc(COC(=O)c3cccnc3)c(=O)[nH]c12 | 3.0 | 10.7 | -4.6 | -14.3 | -0.8 | 1.3 | .
Cc1nn(-c2ccccc2)c(C)c1NC(=O)COC(=O)c1cc(Br)ccc1O | . | . | 31.3* | . | -0.7 | 8.2 | 13.1
COC(=O)c1c(NC(=O)Cc2cccs2)sc(C(=O)Nc2cccc(Cl)c2C)c1C | . | 21.9 | . | -3.2 | . | . | .
C=CCn1c(-c2cccc(Cl)c2)n[nH]c1=S | 0.3 | 32.6 | -2.1 | 20.7 | 4.4 | -4.6 | .
COc1cc(NC(=O)c2n[nH]c(=O)c3ccccc23)cc(OC)c1 | . | 8.1 | 25.8* | -9.0 | 6.5 | 4.6 | 20.0*
CCOC(=O)c1cc2sc(C)cc2n1CC(=O)N1CCc2ccccc21 | 3.0 | 7.8 | 21.8* | 14.4 | -0.5 | 1.7 | 24.1*
CC(=O)c1cc(NC(=O)c2ccc(C)cc2)c(=O)oc1/C=C/N(C)C | 0.5 | 19.1 | 30.7* | 10.3 | -17.9 | 22.8 | 3.5
CCCCNC(=O)c1nn2c(C(F)(F)F)cc(-c3ccccc3)nc2c1Br | . | . | 10.3 | . | 0.5 | -3.2 | .
O=C(CSc1nnnn1-c1ccc2c(c1)OCCO2)c1cccc2c1OCCO2 | 1.0 | 29.4 | 107.3* | 1.1 | -1.9 | 5.2 | 81.0* | RORg DNA counter=>40
O=C(c1cc2cc(Cl)ccc2[nH]1)N1CCc2ccccc2C1 | . | . | 59.8* | . | 1.4 | 17.6 | 6.3
CC(=O)c1sc(NC(=O)c2cccc(N3C(=O)CCC3=O)c2)nc1-c1ccccc1 | . | . | 42.6* | . | 0.8 | -7.1 | 28.0*
O=C1CN(c2nc(-c3ccccc3)c3cc(Cl)ccc3n2)c2ccccc2N1 | 5.4 | 14.7 | 31.9* | 11.3 | -1.8 | 4.6 | -1.1
Cc1cc(C(=O)N(C)CC(=O)Nc2ccc(Cl)c(C(F)(F)F)c2)no1 | . | . | -1.0 | . | 1.1 | 2.4 | .
Cc1cnn(-c2ccc3nnc(-c4ccc(Cl)cc4)n3n2)c1 | 0.7 | 10.4 | 21.7* | -0.5 | -2.5 | -0.4 | 27.2*
O=C(c1ncoc1-c1ccccc1F)N1CCN(Cc2ccc3c(c2)OCO3)CC1 | . | 6.4 | . | -45.5 | . | . | .
CCOC(=O)Cc1csc(NC(=O)CSc2nc3cc4c(cc3cc2CC)OCO4)n1 | . | 9.2 | . | -14.4 | . | . | .
CC1CC(=O)N(c2ccc(NCCc3ccc(O)cc3)c([N+](=O)[O-])c2)C1=O (stereo not drawn) | 1.1 | 3.1 | 18.9* | -32.7 | -0.4 | 12.7 | 6.7
